{"source": "the supplement of paper PMC9135407", "test_system": "primary human hepatic stellate cells (donor 1)", "experiment": "scaled lipid accumulation score (0 = DMSO-like, 1 = nortriptyline-like); higher = stronger HSC inactivation (lipid re-accumulation), active = hit call of the paper", "details": "48 h", "key": {"[1]": {"details": "library stock concentration: 10 mM"}, "[2]": {"details": "library stock concentration: 6.8 mM"}, "[3]": {"details": "library stock concentration: 3.33 mM"}, "[4]": {"details": "library stock concentration: 1 mM"}, "[5]": {"details": "library stock concentration: 400 uM"}, "[6]": {"details": "library stock concentration: 2 mM"}}, "note": "Counter-ions that a name gives are not always drawn. The campaign covered roughly 5,800 compounds. About 620 (11%) showed activity. What follows is part of a selection rich in actives, with near analogues and random picks from the rest. Unmarked numbers belong to inactive results.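 The calls were made as follows: active = score above a cut-off or among the top three wells of a plate; in these data no inactive exceeds 0.85.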", "data": [{"smiles": "O=C(O)/C(=C\\c1c(C(=O)O)[nH]c2cc(Cl)cc(Cl)c12)c1ccccc1", "values": [{"measurement": "scaled lipid accumulation score", "setting": "[1]", "value": 0.017}]}, {"smiles": "N[C@H](C(=O)O)[C@H](Cc1ccccc1)C(=O)O", "note": "[L-Beta-threo-benzyl-aspartate]", "values": [{"measurement": "scaled lipid accumulation score", "setting": "[1]", "value": "≤ 0"}]}, {"smiles": "CC(C)NCC(O)COc1cccc2ccccc12", "note": "(stereo not drawn)", "values": [{"measurement": "scaled lipid accumulation score", "setting": "[1]", "value": 0.847}]}, {"smiles": "CC(C)NC[C@H](O)COc1cccc2ccccc12.Cl", "values": [{"measurement": "scaled lipid accumulation score", "setting": "library stock concentration: 16.9 mM", "value": "1.02 (active)"}]}, {"smiles": "CC(C)NCC(O)COc1cccc2ccccc12", "note": "(stereo not drawn) [Propranolol hydrochloride]", "values": [{"measurement": "scaled lipid accumulation score", "value": 0.378}, {"measurement": "scaled lipid accumulation score", "setting": "[1]", "value": 0.74}]}, {"smiles": "CC(C)NCC(O)COc1cccc2ccccc12", "note": "(racemic) [Propranolol hydrochloride (+/-)]", "values": [{"measurement": "scaled lipid accumulation score", "setting": "[2]", "value": 0.363}, {"measurement": "scaled lipid accumulation score", "setting": "[1]", "value": 0.457}]}, {"smiles": "CC(C)NC[C@@H](O)COc1cccc2ccccc12", "note": "[(R)-Propranolol hydrochloride]", "values": [{"measurement": "scaled lipid accumulation score", "value": 0.415}]}, {"smiles": "CC(C)NCC(O)COc1cccc2ccccc12", "note": "(stereo not drawn) [Propranolol HCl]", "values": [{"measurement": "scaled lipid accumulation score", "setting": "[3]", "value": "≤ 0"}, {"measurement": "scaled lipid accumulation score", "setting": "[1]", "value": 0.555}]}, {"smiles": "CC(C)NC[C@H](O)COc1cccc2ccccc12", "note": "[(S)-(-)-Propranolol hydrochloride]", "values": [{"measurement": "scaled lipid accumulation score", "setting": "[1]", "value": 0.518}]}, {"smiles": "CC(C)NC[C@@H](O)COc1cccc2ccccc12", "note": "[(R)-(+)-Propranolol hydrochloride]", "values": [{"measurement": "scaled lipid accumulation score", "setting": "[1]", "value": 0.656}]}, {"smiles": "CC(C)NC[C@H](O)COc1cccc2ccccc12", "note": "[(S)-propranolol hydrochloride]", "values": [{"measurement": "scaled lipid accumulation score", "value": 0.444}]}, {"smiles": "CC(C)NCC(O)COc1cccc2ccccc12.Cl", "note": "(stereo not drawn)", "values": [{"measurement": "scaled lipid accumulation score", "setting": "[1]", "value": "0.882 (active)"}]}, {"smiles": "CC(C)NC[C@@H](O)COc1cccc2ccccc12", "note": "[Dexpropranolol hydrochloride]", "values": [{"measurement": "scaled lipid accumulation score", "setting": "[2]", "value": 0.521}, {"measurement": "scaled lipid accumulation score", "setting": "[1]", "value": "≤ 0"}]}, {"smiles": "CC(C)NCC(O)COc1cccc2ccccc12", "note": "(stereo not drawn) [Propranolol]", "values": [{"measurement": "scaled lipid accumulation score", "setting": "library stock concentration: 7.7 mM", "value": 0.676}]}, {"smiles": "CC(C)NC[C@H](O)COc1cccc2ccccc12", "note": "[(S)-Propranolol hydrochloride]", "values": [{"measurement": "scaled lipid accumulation score", "setting": "[1]", "value": 0.445}]}, {"smiles": "CCCOc1ccc(/C=C2/SC(=O)NC2=O)cc1", "note": "[PIM1/2 Kinase Inhibitor VI]", "values": [{"measurement": "scaled lipid accumulation score", "setting": "[3]", "value": 0.001}]}, {"smiles": "C=CCn1c(=O)n([C@@H]2O[C@H](CO)[C@@H](O)[C@H]2O)c2nc(N)[nH]c(=O)c21", "values": [{"measurement": "scaled lipid accumulation score", "setting": "[1]", "value": 0.047}]}, {"smiles": "CCCCC(C)(C)[C@H](O)/C=C/[C@@H]1[C@@H](C/C=C\\CCCC(=O)O)[C@H](O)C[C@H]1O", "note": "[16,16-dimethyl Prostaglandin F2.beta.]", "values": [{"measurement": "scaled lipid accumulation score", "setting": "[4]", "value": "≤ 0"}]}, {"smiles": "CCCCCC=CCC=CC=CC=CC(SCC(NC(C)=O)C(=O)O)C(O)CCCC(=O)O", "note": "(stereo not drawn) [N-Acetyl-leukotriene E4]", "values": [{"measurement": "scaled lipid accumulation score", "setting": "library stock concentration: 100 uM", "value": 0.032}]}, {"smiles": "c1ccc(N2CCN(Cc3nc4ccccc4[nH]3)CC2)nc1", "note": "[ABT 724 trihydrochloride]", "values": [{"measurement": "scaled lipid accumulation score", "setting": "[1]", "value": "≤ -0.001"}]}, {"smiles": "O=C(O)CCc1nc2ccccc2[nH]1", "values": [{"measurement": "scaled lipid accumulation score", "setting": "[1]", "value": 0.2}]}, {"smiles": "O=c1c2sc(-c3ccc(F)cc3)cc2ncn1Cc1nc2ccccc2[nH]1", "values": [{"measurement": "scaled lipid accumulation score", "setting": "[1]", "value": "0.756 (active)"}]}, {"smiles": "CCCCCCCCCCCCCCCCOP(=O)([O-])OCC[N+](C)(C)C", "note": "[Miltefosine]", "values": [{"measurement": "scaled lipid accumulation score", "setting": "[4]", "value": "≤ 0"}, {"measurement": "scaled lipid accumulation score", "setting": "library stock concentration: 4.9 mM", "value": "≤ -0.006"}, {"measurement": "scaled lipid accumulation score", "setting": "[1]", "value": 0.007}]}, {"smiles": "O=C(NCc1ccccc1)c1csc(Nc2ccncn2)n1", "note": "[Thiazovivin]", "values": [{"measurement": "scaled lipid accumulation score", "setting": "[3]", "value": "≤ 0"}, {"measurement": "scaled lipid accumulation score", "setting": "[1]", "value": 0.14}]}, {"smiles": "O=C(NCc1cccc(O)c1)Nc1nc(-c2ccncc2)cs1", "note": "[listing 1 of 2 here]", "values": [{"measurement": "scaled lipid accumulation score", "setting": "[3]", "value": 0.56}]}, {"smiles": "O=C(NCc1cccc(O)c1)Nc1nc(-c2ccncc2)cs1", "note": "[listing 2 of 2 here]", "values": [{"measurement": "scaled lipid accumulation score", "setting": "[1]", "value": "1.02 (active)"}]}, {"smiles": "Cc1nnc(C(C)C)n1C1C[C@H]2CC[C@@H](C1)N2CC[C@H](NC(=O)C1CCC(F)(F)CC1)c1ccccc1", "note": "(stereo in doubt) [Maraviroc]", "values": [{"measurement": "scaled lipid accumulation score", "setting": "[3]", "value": "≤ 0"}, {"measurement": "scaled lipid accumulation score", "setting": "[1]", "value": "≤ 0"}]}, {"smiles": "COc1ccc(/C=C/c2cc(Cl)cc(Cl)c2)cc1", "values": [{"measurement": "scaled lipid accumulation score", "setting": "[4]", "value": "≤ 0"}]}, {"smiles": "CCCCCCCCCCCCCCCNC(=O)C1CCCCC1", "note": "[N-Cyclohexanecarbonylpentadecylamine]", "values": [{"measurement": "scaled lipid accumulation score", "setting": "[4]", "value": "≤ 0"}]}, {"smiles": "CCN(CC)CCCN(c1ccccc1)C1Cc2ccccc2C1", "note": "[Aprindine hydrochloride]", "values": [{"measurement": "scaled lipid accumulation score", "setting": "[1]", "value": 0.262}]}, {"smiles": "O=C(O)CCC/C=C\\C[C@@H]1[C@@H](/C=C/[C@H](O)C2Cc3ccccc3C2)[C@@H](F)C[C@@H]1O", "values": [{"measurement": "scaled lipid accumulation score", "setting": "[1]", "value": "≤ -0.07"}]}, {"smiles": "CC1(C)CC(=O)c2c(C(F)(F)F)nn(-c3ccc(C(N)=O)c(N[C@H]4CC[C@H](OC(=O)CN)CC4)c3)c2C1", "note": "[listing 1 of 2 here]", "values": [{"measurement": "scaled lipid accumulation score", "setting": "[3]", "value": 0.77}]}, {"smiles": "CC1(C)CC(=O)c2c(C(F)(F)F)nn(-c3ccc(C(N)=O)c(N[C@H]4CC[C@H](O)CC4)c3)c2C1", "values": [{"measurement": "scaled lipid accumulation score", "setting": "[3]", "value": 0.635}, {"measurement": "scaled lipid accumulation score", "setting": "[1]", "value": 0.742}]}, {"smiles": "CC1(C)CC(=O)c2c(C(F)(F)F)nn(-c3ccc(C(N)=O)c(N[C@H]4CC[C@H](OC(=O)CN)CC4)c3)c2C1", "note": "[listing 2 of 2 here]", "values": [{"measurement": "scaled lipid accumulation score", "setting": "[1]", "value": "1.05 (active)"}]}, {"smiles": "c1ccc(COCCCc2c[nH]cn2)cc1", "note": "[Proxyfan Oxalate]", "values": [{"measurement": "scaled lipid accumulation score", "setting": "[1]", "value": "≤ 0"}]}, {"smiles": "CC(C)(S)C(N)C(=O)O", "note": "(racemic)", "values": [{"measurement": "scaled lipid accumulation score", "setting": "[1]", "value": "≤ 0"}]}, {"smiles": "Cc1cc(Nc2cc(N3CCN(C)CC3)nc(Sc3ccc(NC(=O)C4CC4)cc3)n2)n[nH]1", "note": "[Tozasertib (VX-680, MK-0457) (0.4 mM)]", "values": [{"measurement": "scaled lipid accumulation score", "setting": "[5]", "value": "≤ -0.005"}]}, {"smiles": "Cc1cc(Nc2cc(N3CCN(C)CC3)nc(/C=C/c3ccccc3)n2)n[nH]1", "values": [{"measurement": "scaled lipid accumulation score", "setting": "[1]", "value": 0.603}]}, {"smiles": "Cc1cc(Nc2cc(N3CCN(C)CC3)nc(Sc3ccc(NC(=O)C4CC4)cc3)n2)n[nH]1", "note": "[VX-680 (Tozasertib, MK-0457)]", "values": [{"measurement": "scaled lipid accumulation score", "setting": "[3]", "value": 0.193}, {"measurement": "scaled lipid accumulation score", "setting": "[1]", "value": 0.038}]}, {"smiles": "Cc1cc(Nc2cc(N3CCN(C)CC3)nc(Sc3ccc(NC(=O)C4CC4)cc3)n2)n[nH]1", "note": "[Tozasertib (VX-680, MK-0457) (10 mM)]", "values": [{"measurement": "scaled lipid accumulation score", "setting": "[1]", "value": 0.456}]}, {"smiles": "Cc1cc(Nc2cc(N3CCN(C)CC3)nc(C=Cc3ccccc3)n2)n[nH]1", "values": [{"measurement": "scaled lipid accumulation score", "setting": "[3]", "value": "1.06 (active)"}]}, {"smiles": "Cc1cc(Nc2cc(N3CCN(C)CC3)nc(Sc3ccc(NC(=O)C4CC4)cc3)n2)n[nH]1", "note": "[Tozasertib (VX-680, MK-0457) (2 mM)]", "values": [{"measurement": "scaled lipid accumulation score", "setting": "[6]", "value": "≤ -0.005"}]}, {"smiles": "Cc1cc(Nc2cc(N3CCN(C)CC3)nc(Sc3ccc(NC(=O)C4CC4)cc3)n2)n[nH]1", "values": [{"measurement": "scaled lipid accumulation score", "setting": "library stock concentration: 80 uM", "value": 0.003}, {"measurement": "scaled lipid accumulation score", "setting": "[5]", "value": 0.063}, {"measurement": "scaled lipid accumulation score", "setting": "[6]", "value": 0.248}, {"measurement": "scaled lipid accumulation score", "setting": "[1]", "value": 0.47}]}, {"smiles": "Cn1cc(-c2cnn3c(N)c(Br)c([C@@H]4CCCNC4)nc23)cn1", "values": [{"measurement": "scaled lipid accumulation score", "setting": "[3]", "value": "≤ 0"}, {"measurement": "scaled lipid accumulation score", "setting": "[1]", "value": 0.521}]}]}
